# From PubChem
# SMARCA2 act = activators of SMARCA2 function | MG213 cells, MMTV-luciferase reporter, dexamethasone, overnight | activation, % at 9.1 µM | 1% of 370,000 active | AID 652017; in the data active = activation above about 7.8%;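 also: 0% = vehicle wells and 100% = reference activator wells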
# SKN-1 block = blocks SKN-1 activity in C. elegans | C. elegans VP596 Pgst-4::GFP/RFP ratio, acrylamide-induced, 24 h | inhibition, % at 21.8 µM | 0.49% of 360,000 active | AID 624304;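 active = interference check ratio from 0.5 to 1.5 plus GFP to RFP signal ratio inhibition reaching or exceeding a fixed threshold, cut at about 30% in these data, passing the limit was not always enough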
# Vif inh = blocks HIV Vif function; HEK293T cells, Vif self-association by quenched fluorescence, imaging, 24 h; inhibition, % at 7.49 µM; 0.35% of 340,000 active; AID 602346; in the data active = inhibition above about 50%, passing the limit was not always enough; inconclusive = no clear call, values can overlap the other calls; inactive = below about 31%
# NadD inh = blocks S. aureus nicotinate mononucleotide adenylyltransferase; 0.78% of 360,000 active; inhibition, % at 20 µM; purified NadD enzyme, colorimetric absorbance read-out; AID 602399; in the data active = inhibition above about 26%
# esBAF inh = SWI/SNF esBAF complex inhibition | mouse ES cells, Bmi1-luciferase knock-in reporter, 24 h; 100% = twice the neutral-well signal | reporter increase, % at 12.5 µM | 2% of 350,000 active | AID 602393; in the data active = activation above about 40%; inconclusive = no clear call, values can overlap the other calls;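 also: 0% = median of the plate's neutral control wells and 100% = double that signal; a rise in the Bmi1 reporter signal indicates esBAF inhibition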
# GRIN3A LBD mod = modulators (binders) of human NR3A ligand-binding domain. NR3A LBD differential scanning fluorimetry, Tm shift; 0% = protein alone, 100% = glycine-bound protein. Tm shift relative to glycine control, % at 25 µM. 2.5% of 340,000 active. AID 1259313;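 active = melting temperature shift of at least 10% of the positive control shift, at one fixed dose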
# * = called active by the depositor; ? = inconclusive; . = no result given. Most compounds without a hit are left out; they make up all but 5.2% or so of the library.
SMILES,SMARCA2 act,SKN-1 block,Vif inh,NadD inh,esBAF inh,GRIN3A LBD mod
Cc1[nH]c2ccccc2c1/C=N/Nc1ccccc1[N+](=O)[O-],-2.3,9.9,-3.9,-3.8,.,4.0
Cc1ccc(Cn2nnc3c(=O)[nH]c(C4CCN(S(=O)(=O)c5cc(C)ccc5C)CC4)nc32)cc1,-1.7,-3.3,21.0,5.1,-2.1,-3.0
COc1cc2nc(NC(=O)c3ccccc3)sc(=O)c2cc1OC,-0.6,-9.8,0.0,-12.6,-15.0,42.3*
C[C@H]1CCCCO[C@H](CN(C)S(=O)(=O)c2ccccc2)[C@@H](C)CN([C@@H](C)CO)C(=O)c2cc(NC(=O)NC3CCCCC3)ccc2O1,.,.,.,.,-3.0,.
Cc1noc(C)c1S(=O)(=O)Nc1cccc2c1O[C@@H](CN(C)S(=O)(=O)c1cn(C)cn1)[C@@H](C)CN([C@@H](C)CO)C2=O,.,.,.,.,-1.4,.
CN(C)c1ccc(C(=O)c2ccc(O)cc2O)cc1,6.5,10.9,-15.6,6.9,55.0*,-19.1
CCCOc1ccc(/C=N/Nc2cccc([N+](=O)[O-])c2)c(O)c1,-0.2,8.5,-9.6,-0.2,.,33.1*
Cc1ccc2nc(C(O)C(O)c3nc4ccc(C)cc4[nH]3)[nH]c2c1 (stereo not given),1.8,-11.2,-24.8,2.4,42.7*,-2.8
N#C[C@@H]1[C@H](c2ccc(C#CC3CCCC3)cc2)[C@@H](CO)N1S(=O)(=O)c1ccccc1,.,.,.,.,-5.8,.
CC(C)=C[C@H]1C[C@H](C)[C@H]2CC[C@H](C)c3c(O[C@@H]4OC[C@@H](O)[C@H](O)C4O)c(O)c(C)c1c32 (stereo not given in full),-1.4,13.9,13.2,-8.2,1.0,28.8*
Cc1ccc(C(C#N)c2ccc3c(C(F)(F)F)cc(C(F)(F)F)nc3n2)cc1 (stereo not given),1.5,43.8*,4.0,-0.6,.,-0.6
C[C@@H]1CN([C@@H](C)CO)C(=O)c2ccccc2-c2ccccc2CO[C@@H]1CN(C)C(=O)Nc1ccc2c(c1)OCO2,.,.,.,.,1.8,.
Cc1ccc(-c2csc3ncnc(NS(=O)(=O)c4ccc(Cl)cc4)c23)cc1,1.4,0.3,-19.4,4.8,-7.0,15.5*
Cc1ccc(NC(=O)C2=C(c3ccccc3)S(=O)(=O)CCS2(=O)=O)cc1,-8.3,-7.2,4.8,-1.3,.,14.3*
O=C(Nc1ccccc1)Nc1nnc(Cc2ccc([N+](=O)[O-])cc2)s1,-4.5,-1.2,2.8,4.1,.,16.0*
COCCNC(=O)c1cc2oc3ccccc3c2n1C,4.9,9.6,7.5,4.7,72.5*,-2.6
CCOC(=O)c1c(C)[nH]c(C(=O)N/N=C\c2ccccc2O)c1C,-1.7,-9.5,-1.0,-3.4,.,17.5*
Cc1c(NC(=O)c2cc(-n3cnnc3)ccc2Cl)cccc1-c1nc2ccccc2s1,1.2,3.9,-1.7,12.0,12.5,-3.0
COc1cccc(-c2ccc3n(c2=O)C[C@@H]2[C@@H](CO)[C@H](C(=O)N4CCOCC4)N[C@H]32)c1,.,.,.,.,0.9,.
CC1(Oc2ccc(F)cc2)CCN(Cc2ccccc2OC(F)F)C1 (stereo not given),-1.7,11.6,13.2,-1.9,-27.2,.
Cc1cccc(C(=O)Nc2nnc(S(=O)(=O)N3CCOCC3)s2)c1,0.1,16.0,9.5,-4.4,9.5,-1.1
O=C1CCC(=O)N1c1nc2n(n1)C(c1ccccc1)C=C(c1ccc(Br)cc1)N2 (stereo not given),-1.1,9.1,-1.4,4.9,-0.8,0.5
CN1C(=O)c2cc(NC(=O)c3ccc(C(F)(F)F)cc3)ccc2OC[C@@H]2O[C@@H](CC(=O)O)CC[C@@H]21,.,.,.,.,5.8,.
Cc1ccc(NC(=S)Nc2cccc3cnccc23)cc1,0.0,6.5,10.6,8.2,68.3*,-21.9
COC(=O)C1=C(C)N(Cc2ccco2)C(=O)/C1=C\c1ccc(N(C)C)cc1,0.6,46.1,71.0*,-2.5,.,1.1
SMILES,SMARCA2 act,SKN-1 block,Vif inh,NadD inh,esBAF inh,GRIN3A LBD mod
CCOc1ccc(NC(=O)c2ccc(NS(=O)(=O)c3cccc4cccnc34)cc2)cc1,0.2,8.6,-2.3,2.4,-1.1,17.4*
C[C@@H]1CN([C@@H](C)CO)C(=O)Cc2cc(N(C)C)ccc2O[C@@H]1CN(C)Cc1ccncc1,.,.,.,.,-0.6,.
Cc1ccc(N=Cc2sc(O)c3ccccc23)cc1,3.9,9.7,8.7,-3.7,94.4*,-0.3
Cc1ccc(S(=O)(=O)N(C)C[C@H]2Oc3c(NC(=O)Nc4ccc(F)cc4)cccc3C(=O)N([C@@H](C)CO)C[C@H]2C)cc1,.,.,.,.,10.2,.
CCOC(=O)C1(Cc2cccc(OC)c2)CCN(CCO)CC1,-0.6,-10.2,66.3*,-2.4,-2.2,-1.9
COC(=O)C[C@@H]1CC[C@H]2[C@@H](COc3ccc(NC(=O)c4ccccc4)cc3C(=O)N2C)O1,.,.,.,.,1.6,.
COc1ccnc(Oc2ccc(C)cc2)c1C#N,0.0,13.3,19.1,0.1,33.8,-1.9
Cc1ccc(C)c(NS(=O)(=O)c2ccc3oc(=O)ccc3c2)c1,-2.0,2.0,4.0,-4.2,3.0,1.6
O=C1COc2ccc(S(=O)(=O)N3CCN(c4cccc(Cl)c4)CC3)cc2N1,-1.8,18.9,11.5,0.4,5.0,1.6
CCCN(C)C[C@@H]1Oc2cc(-c3ccc(F)cc3)ccc2S(=O)(=O)N([C@H](C)CO)C[C@@H]1C,.,.,.,.,-1.9,.
Cc1cc(C(=O)CN2C(=O)c3cccc(N)c3C2=O)c(C)n1Cc1cccs1,7.0,-2.4,-17.1,7.0,43.1*,-5.7
COc1cc(/C=N/NC(=O)c2cc(C)oc2C)ccc1O,-0.9,-3.9,0.0,-7.6,-1.5,1.1
Oc1ccc(/C=N/Nc2nccnc2Cl)c(O)c1,-2.7,5.1,81.0*,-0.2,-45.4,17.6*
COC(=O)c1ccc(OCC2c3cc(OC)c(OC)cc3CCN2C(=O)c2ccco2)cc1 (stereo not given),1.2,9.6,69.2*,-7.8,4.8,0.5
CCOC(=O)c1c(C)[nH]c2ccc(O)cc12,-1.0,5.3,-1.7,-1.7,.,26.2*
Cc1ccc(Cn2ccc(-c3cnc(-c4ccccc4)s3)n2)cc1,1.1,-4.1,-21.2,-0.2,79.0*,-11.2
COc1ccc(NC(=O)C#Cc2ccccc2)cc1,3.7,-7.7,0.7,-8.1,?,10.1*
COc1ccc(NC(=S)Nc2ccc(OC)cc2OC)c(OC)c1,0.5,-0.2,13.9,2.9,.,0.0
CC(/C=N/NC(=O)c1cc(-c2ccc(C)o2)[nH]n1)=C\c1ccccc1,-2.3,-6.5,4.0,10.4,3.3,22.3*
C[C@@H]1CN([C@H](C)CO)C(=O)c2cc(NC(=O)c3ccncc3)ccc2O[C@@H](C)CCCCO[C@@H]1CN(C)CC1CCCCC1,.,.,.,.,2.4,.
COc1cccc(N/C=C/C(=O)c2ccc(C)cc2)c1,6.1,22.3,13.5,-1.5,-26.0,-7.7
O=C(NC1CCCCCC1)c1c(O)c2ccccc2[nH]c1=O,1.2,-1.6,16.7,-5.3,45.6*,2.9
CC(=O)Nc1cccc(C(=O)N/N=C/c2c[nH]c3ccccc23)c1,1.9,19.9,-9.9,-6.7,-11.2,30.0*
COc1ccc(Cc2nnc(NC(=O)c3ccco3)s2)cc1,-0.5,-2.4,-2.4,-0.7,23.8,1.9
